According to the supplement of paper PMC10849652:
About 8,800 targets were measured; listed, in parts, are those with a hit and a random draw of the rest. About 0.5% of all pairs of compound and target were hits.

Tests used:
Test in all cases: log2 fold change, soluble protein after heating vs DMSO (PISA); higher = thermal stabilisation; K562 lysate, 10 uM; active = over 0.2 and 3.5 SD of the protein, either way, in both replicates (recomputed)
alvocidib = compound: CN1CC[C@H](c2c(O)cc(O)c3c(=O)cc(-c4ccccc4Cl)oc23)[C@H](O)C1 [alvocidib]
In short: (§1)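 The values are log-two fold changes in thermal stability compared with solvent controls and come from duplicates. They were obtained by TMTpro 16plex LC-MS/MS, with channel sums equalised, on the supernatant after 21,000xg for 90 min. That supernatant came from crude K562 extract at 1 mg/mL protein treated with 10 μM compound for 30 min, heated for 3 min across 48°C-58°C, pooled and brought to 0.5% NP-40 at 4°C.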

Tubastatin A = compound: CN1CCc2c(c3ccccc3n2Cc2ccc(C(=O)NO)cc2)C1 [Tubastatin A]
In short: as §1

[1] = compound: CNC(=O)C1=CC=CC=C1NC2=NC(=NC=C2Cl)NC3=C(C=C(C=C3)N4CCOCC4)OC
In short: as §1

defactinib = compound: CNC(=O)c1ccc(Nc2ncc(C(F)(F)F)c(NCc3nccnc3N(C)S(C)(=O)=O)n2)cc1 [defactinib]
In short: as §1

[2] = compound: CNc1nc(-c2ccc3c(N)n[nH]c3c2)cc(N2C[C@@H](C(=O)NC3CCCCC3)CC[C@H]2C)n1
In short: as §1

encorafenib = compound: COC(=O)N[C@@H](C)CNc1nccc(-c2cn(C(C)C)nc2-c2cc(Cl)cc(NS(C)(=O)=O)c2F)n1 [encorafenib]
In short: as §1

[3] = compound: COC(=O)[C@H](CCSC)NC(=O)C1=C(C=C(C=C1)NC[C@H](CS)N)C2=CC=CC=C2
In short: as §1

alisertib = compound: COc1cc(Nc2ncc3c(n2)-c2ccc(Cl)cc2C(c2c(F)cccc2OC)=NC3)ccc1C(=O)O [alisertib]
In short: as §1

[4] = compound: COc1cc2nc(-c3cc(F)ccc3O)nc(N[C@@H]3CNC[C@H]3C(C)(C)O)c2cc1OC
In short: as §1

gefitinib = compound: COc1cc2ncnc(Nc3ccc(F)c(Cl)c3)c2cc1OCCCN1CCOCC1 [gefitinib]
In short: as §1

lapatinib = compound: CS(=O)(=O)CCNCc1ccc(-c2ccc3ncnc(Nc4ccc(OCc5cccc(F)c5)c(Cl)c4)c3c2)o1 [lapatinib]
In short: as §1

pictilisib = compound: CS(=O)(=O)N1CCN(Cc2cc3nc(-c4cccc5[nH]ncc45)nc(N4CCOCC4)c3s2)CC1 [pictilisib]
In short: as §1

crizotinib = compound: C[C@@H](Oc1cc(-c2cnn(C3CCNCC3)c2)cnc1N)c1c(Cl)ccc(F)c1Cl [crizotinib]
In short: as §1

[5] = compound: C[C@H](C1=CC=C(C=C1)C(=O)NC2=C3C=CNC3=NC=C2)N
In short: as §1

duvelisib = compound: C[C@H](Nc1ncnc2nc[nH]c12)c1cc2cccc(Cl)c2c(=O)n1-c1ccccc1 [duvelisib]
In short: as §1

gandotinib = compound: Cc1cc(Nc2cc(CN3CCOCC3)c3nc(C)c(Cc4ccc(Cl)cc4F)n3n2)n[nH]1 [gandotinib]
In short: as §1

tozasertib = compound: Cc1cc(Nc2cc(N3CCN(C)CC3)nc(Sc3ccc(NC(=O)C4CC4)cc3)n2)n[nH]1 [tozasertib]
In short: as §1

doramapimod = compound: Cc1ccc(-n2nc(C(C)(C)C)cc2NC(=O)Nc2ccc(OCCN3CCOCC3)c3ccccc23)cc1 [doramapimod]
In short: as §1

bafetinib = compound: Cc1ccc(NC(=O)c2ccc(CN3CC[C@H](N(C)C)C3)c(C(F)(F)F)c2)cc1Nc1nccc(-c2cncnc2)n1 [bafetinib]
In short: as §1

[6] = compound: Cc1cccc(CC(=O)N2CCc3c2ccc(-c2cn(C)c4ncnc(N)c24)c3F)n1
In short: as §1

Measured: log2 fold change

MPZL1 (UniProt O95297)
inactive: alvocidib -0.01 | Tubastatin A 0.048 | [1] -0.014 | defactinib 0.01 | [2] 0.028 | encorafenib 0.045 | [3] -0.082 | alisertib 0.007 | [4] 0.012 | gefitinib 0.016 | lapatinib -0.006 | pictilisib -0.026 | crizotinib 0.074 | [5] 0.132 | duvelisib 0.001 | gandotinib -0.009 | tozasertib -0.029 | doramapimod -0.087 | bafetinib -0.027 | [6] -0.107

LAGE3 (UniProt Q14657)
inactive: alvocidib -0.013 | Tubastatin A 0.004 | [1] -0.001 | defactinib -0.194 | [2] -0.035 | encorafenib 0.047 | [3] -0.076 | alisertib 0.224 | [4] -0.042 | gefitinib 0.107 | lapatinib 0.002 | pictilisib -0.032 | crizotinib -0.014 | [5] 0.04 | duvelisib -0.12 | gandotinib -0.013 | tozasertib 0.043 | doramapimod 0.009 | bafetinib 0.084 | [6] 0.013

MAP4 (UniProt E7EVA0)
inactive: alvocidib -0.074 | Tubastatin A 0.1 | [1] 0 | defactinib 0.01 | [2] 0.037 | encorafenib -0.04 | [3] -0.117 | alisertib -0.028 | [4] 0.054 | gefitinib 0.098 | lapatinib 0.002 | pictilisib -0.054 | crizotinib -0.163 | [5] -0.096 | duvelisib 0.012 | gandotinib 0.007 | tozasertib 0.055 | doramapimod 0.017 | bafetinib -0.055 | [6] 0.008

LTN1 isoform 3 (UniProt O94822)
inactive: alvocidib 0.016 | Tubastatin A -0.259 | [1] -0.014 | defactinib -0.009 | [2] -0.063 | encorafenib 0.034 | [3] -0.072 | alisertib 0.017 | [4] 0.035 | gefitinib -0.021 | lapatinib 0.086 | pictilisib -0.017 | crizotinib -0.046 | [5] 0.027 | duvelisib -0.029 | gandotinib -0.18 | tozasertib 0.003 | doramapimod 0.009 | bafetinib -0.071 | [6] 0.007

KPNA4 (UniProt O00629)
inactive: alvocidib -0.098 | Tubastatin A 0.007 | [1] 0.014 | defactinib -0.002 | [2] 0.008 | encorafenib 0.02 | [3] -0.059 | alisertib -0.007 | [4] 0.002 | gefitinib 0.013 | lapatinib 0.03 | pictilisib 0.011 | crizotinib -0.044 | duvelisib 0.012 | gandotinib 0.089 | tozasertib -0.018 | doramapimod 0.02 | bafetinib 0.049 | [6] 0.155
active: [5] -0.217

LYN (UniProt P07948)
inactive: alvocidib 0.026 | Tubastatin A -0.046 | [1] 0.203 | defactinib 0.076 | [2] -0.092 | encorafenib -0.01 | [3] -0.072 | alisertib 0.171 | [4] 0.26 | gefitinib -0.006 | lapatinib -0.184 | pictilisib -0.036 | crizotinib 0.093 | [5] -0.079 | duvelisib -0.042 | gandotinib 0.551 | tozasertib 0.11 | doramapimod 0.026 | [6] -0.005
active: bafetinib 0.763

MED17 (UniProt Q9NVC6)
inactive: alvocidib -0.001 | Tubastatin A -0.093 | [1] 0.025 | defactinib -0.035 | [2] -0.019 | encorafenib 0.03 | [3] -0.017 | alisertib -0.012 | [4] 0.023 | gefitinib -0.015 | lapatinib 0.003 | pictilisib 0.018 | crizotinib -0.029 | [5] -0.058 | duvelisib -0.005 | gandotinib -0.037 | tozasertib -0.043 | doramapimod 0.008 | bafetinib -0.005 | [6] 0.034

KMT2A isoform 3 (UniProt Q03164)
Sequence of UniProt Q03164 (Q03164 whole entry, looked up): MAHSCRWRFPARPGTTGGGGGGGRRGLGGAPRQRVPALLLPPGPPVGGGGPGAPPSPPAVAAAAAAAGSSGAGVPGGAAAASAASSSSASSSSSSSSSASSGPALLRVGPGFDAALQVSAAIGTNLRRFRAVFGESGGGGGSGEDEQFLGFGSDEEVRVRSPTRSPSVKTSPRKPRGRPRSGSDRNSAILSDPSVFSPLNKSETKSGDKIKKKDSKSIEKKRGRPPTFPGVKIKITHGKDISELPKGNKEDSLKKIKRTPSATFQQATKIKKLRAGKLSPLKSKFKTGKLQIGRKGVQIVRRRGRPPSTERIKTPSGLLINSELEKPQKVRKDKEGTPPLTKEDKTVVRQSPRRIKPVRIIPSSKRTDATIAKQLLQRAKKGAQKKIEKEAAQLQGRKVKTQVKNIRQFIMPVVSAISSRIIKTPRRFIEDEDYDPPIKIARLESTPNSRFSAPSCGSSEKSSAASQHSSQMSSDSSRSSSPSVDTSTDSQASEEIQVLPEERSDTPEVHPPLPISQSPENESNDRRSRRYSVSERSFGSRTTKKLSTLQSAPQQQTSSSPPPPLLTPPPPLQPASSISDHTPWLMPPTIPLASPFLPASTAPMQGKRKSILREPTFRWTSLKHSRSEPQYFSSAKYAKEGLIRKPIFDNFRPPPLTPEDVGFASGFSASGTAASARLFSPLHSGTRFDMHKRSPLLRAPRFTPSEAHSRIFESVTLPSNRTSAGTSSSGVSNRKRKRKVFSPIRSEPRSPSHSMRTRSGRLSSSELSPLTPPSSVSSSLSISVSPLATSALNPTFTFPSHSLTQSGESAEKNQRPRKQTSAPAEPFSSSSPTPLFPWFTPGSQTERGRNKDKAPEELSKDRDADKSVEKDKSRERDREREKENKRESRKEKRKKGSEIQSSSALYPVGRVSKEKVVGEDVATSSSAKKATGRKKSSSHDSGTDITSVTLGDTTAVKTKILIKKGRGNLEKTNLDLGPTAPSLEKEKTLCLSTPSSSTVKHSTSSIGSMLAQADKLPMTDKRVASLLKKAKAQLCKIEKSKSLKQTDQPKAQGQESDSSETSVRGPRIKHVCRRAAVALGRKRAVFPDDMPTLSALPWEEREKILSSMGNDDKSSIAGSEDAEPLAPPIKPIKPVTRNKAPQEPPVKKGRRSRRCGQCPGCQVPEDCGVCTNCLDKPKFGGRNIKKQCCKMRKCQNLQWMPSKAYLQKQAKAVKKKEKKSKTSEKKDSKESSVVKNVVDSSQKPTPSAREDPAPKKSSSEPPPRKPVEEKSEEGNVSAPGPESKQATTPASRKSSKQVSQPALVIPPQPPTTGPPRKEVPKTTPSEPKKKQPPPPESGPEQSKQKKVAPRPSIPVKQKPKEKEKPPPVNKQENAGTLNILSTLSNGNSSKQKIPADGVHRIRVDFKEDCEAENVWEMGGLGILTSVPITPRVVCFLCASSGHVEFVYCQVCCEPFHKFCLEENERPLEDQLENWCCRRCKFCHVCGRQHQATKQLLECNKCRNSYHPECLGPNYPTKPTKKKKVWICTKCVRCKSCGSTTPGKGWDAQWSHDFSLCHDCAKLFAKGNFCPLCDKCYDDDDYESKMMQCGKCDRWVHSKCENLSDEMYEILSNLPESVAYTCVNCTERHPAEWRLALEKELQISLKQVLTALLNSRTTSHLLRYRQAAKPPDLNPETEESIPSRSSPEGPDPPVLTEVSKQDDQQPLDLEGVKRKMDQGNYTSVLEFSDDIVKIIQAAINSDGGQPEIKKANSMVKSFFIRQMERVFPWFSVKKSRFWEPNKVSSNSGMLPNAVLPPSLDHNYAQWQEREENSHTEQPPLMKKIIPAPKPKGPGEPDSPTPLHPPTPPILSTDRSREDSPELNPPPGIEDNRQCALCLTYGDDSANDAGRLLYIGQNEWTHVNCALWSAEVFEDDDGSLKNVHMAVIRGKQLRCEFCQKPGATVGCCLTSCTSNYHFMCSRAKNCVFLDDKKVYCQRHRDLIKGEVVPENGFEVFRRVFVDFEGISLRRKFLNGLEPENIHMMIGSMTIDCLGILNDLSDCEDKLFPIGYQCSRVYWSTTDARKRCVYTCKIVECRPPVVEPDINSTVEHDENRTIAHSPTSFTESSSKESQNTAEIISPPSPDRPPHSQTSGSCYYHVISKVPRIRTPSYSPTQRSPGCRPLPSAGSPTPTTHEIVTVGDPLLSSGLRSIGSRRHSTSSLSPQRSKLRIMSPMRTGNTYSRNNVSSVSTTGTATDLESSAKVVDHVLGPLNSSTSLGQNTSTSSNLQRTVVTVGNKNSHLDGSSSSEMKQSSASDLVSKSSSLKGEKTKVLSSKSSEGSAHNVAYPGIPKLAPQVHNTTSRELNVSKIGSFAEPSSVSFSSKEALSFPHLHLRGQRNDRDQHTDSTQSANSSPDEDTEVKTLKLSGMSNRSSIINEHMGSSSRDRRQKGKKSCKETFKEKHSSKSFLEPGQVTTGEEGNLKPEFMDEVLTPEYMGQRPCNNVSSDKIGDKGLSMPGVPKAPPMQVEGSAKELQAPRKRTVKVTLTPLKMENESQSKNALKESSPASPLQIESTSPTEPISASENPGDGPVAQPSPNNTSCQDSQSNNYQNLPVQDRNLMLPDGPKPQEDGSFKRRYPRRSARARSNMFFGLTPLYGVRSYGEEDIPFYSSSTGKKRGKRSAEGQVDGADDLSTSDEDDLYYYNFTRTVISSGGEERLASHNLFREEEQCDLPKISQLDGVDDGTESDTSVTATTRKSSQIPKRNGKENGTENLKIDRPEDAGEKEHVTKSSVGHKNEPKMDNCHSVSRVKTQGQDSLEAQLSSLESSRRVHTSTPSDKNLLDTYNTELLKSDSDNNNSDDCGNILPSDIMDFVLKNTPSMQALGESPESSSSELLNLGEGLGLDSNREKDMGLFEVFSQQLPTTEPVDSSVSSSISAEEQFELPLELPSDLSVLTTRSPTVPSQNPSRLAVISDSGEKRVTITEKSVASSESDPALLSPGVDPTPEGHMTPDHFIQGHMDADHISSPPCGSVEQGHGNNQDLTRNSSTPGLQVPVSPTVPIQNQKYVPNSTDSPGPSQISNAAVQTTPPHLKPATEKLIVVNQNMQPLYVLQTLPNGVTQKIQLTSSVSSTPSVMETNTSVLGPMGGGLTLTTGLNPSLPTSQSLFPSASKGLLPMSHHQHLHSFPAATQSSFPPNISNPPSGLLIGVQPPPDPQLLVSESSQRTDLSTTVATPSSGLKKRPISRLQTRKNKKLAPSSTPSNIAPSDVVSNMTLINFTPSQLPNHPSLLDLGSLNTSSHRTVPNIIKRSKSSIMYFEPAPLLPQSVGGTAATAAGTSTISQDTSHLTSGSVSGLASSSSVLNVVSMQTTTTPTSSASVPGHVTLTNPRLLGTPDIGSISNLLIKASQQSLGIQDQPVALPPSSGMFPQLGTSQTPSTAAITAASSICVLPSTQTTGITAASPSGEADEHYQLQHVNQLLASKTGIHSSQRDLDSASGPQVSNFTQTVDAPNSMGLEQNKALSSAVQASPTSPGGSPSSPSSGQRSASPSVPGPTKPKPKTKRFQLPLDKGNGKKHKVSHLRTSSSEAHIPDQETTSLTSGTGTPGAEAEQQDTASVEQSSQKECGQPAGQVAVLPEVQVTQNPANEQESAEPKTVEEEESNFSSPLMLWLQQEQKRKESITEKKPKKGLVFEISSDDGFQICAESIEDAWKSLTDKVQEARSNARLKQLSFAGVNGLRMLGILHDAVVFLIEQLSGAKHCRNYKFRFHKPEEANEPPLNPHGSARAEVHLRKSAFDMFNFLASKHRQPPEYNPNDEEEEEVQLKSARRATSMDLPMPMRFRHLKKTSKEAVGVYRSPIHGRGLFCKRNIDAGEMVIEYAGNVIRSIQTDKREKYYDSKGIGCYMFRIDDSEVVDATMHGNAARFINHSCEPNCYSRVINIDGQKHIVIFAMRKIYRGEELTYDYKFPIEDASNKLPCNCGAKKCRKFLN
inactive: alvocidib -0.073 | Tubastatin A 0.011 | [1] -0.07 | defactinib -0.054 | [2] -0.069 | encorafenib -0.118 | [3] -0.037 | alisertib -0.371 | [4] 0.061 | gefitinib -0.172 | lapatinib -0.07 | pictilisib -0.102 | crizotinib -0.033 | [5] 0.091 | duvelisib 0.013 | gandotinib 0.013 | tozasertib 0.148 | doramapimod 0.026 | bafetinib -0.41 | [6] 0.069

LETM1 (UniProt O95202)
inactive: alvocidib -0.046 | Tubastatin A -0.033 | [1] 0.018 | defactinib -0.007 | [2] -0.027 | encorafenib -0.001 | [3] -0.018 | alisertib -0.022 | [4] -0.166 | gefitinib -0.04 | lapatinib -0.001 | pictilisib 0.004 | crizotinib -0.043 | [5] 0.015 | duvelisib -0.018 | gandotinib 0.03 | tozasertib 0.005 | doramapimod -0.01 | bafetinib -0.049 | [6] -0.085

KIF4A (UniProt O95239)
Sequence of UniProt O95239 (O95239 whole entry, looked up): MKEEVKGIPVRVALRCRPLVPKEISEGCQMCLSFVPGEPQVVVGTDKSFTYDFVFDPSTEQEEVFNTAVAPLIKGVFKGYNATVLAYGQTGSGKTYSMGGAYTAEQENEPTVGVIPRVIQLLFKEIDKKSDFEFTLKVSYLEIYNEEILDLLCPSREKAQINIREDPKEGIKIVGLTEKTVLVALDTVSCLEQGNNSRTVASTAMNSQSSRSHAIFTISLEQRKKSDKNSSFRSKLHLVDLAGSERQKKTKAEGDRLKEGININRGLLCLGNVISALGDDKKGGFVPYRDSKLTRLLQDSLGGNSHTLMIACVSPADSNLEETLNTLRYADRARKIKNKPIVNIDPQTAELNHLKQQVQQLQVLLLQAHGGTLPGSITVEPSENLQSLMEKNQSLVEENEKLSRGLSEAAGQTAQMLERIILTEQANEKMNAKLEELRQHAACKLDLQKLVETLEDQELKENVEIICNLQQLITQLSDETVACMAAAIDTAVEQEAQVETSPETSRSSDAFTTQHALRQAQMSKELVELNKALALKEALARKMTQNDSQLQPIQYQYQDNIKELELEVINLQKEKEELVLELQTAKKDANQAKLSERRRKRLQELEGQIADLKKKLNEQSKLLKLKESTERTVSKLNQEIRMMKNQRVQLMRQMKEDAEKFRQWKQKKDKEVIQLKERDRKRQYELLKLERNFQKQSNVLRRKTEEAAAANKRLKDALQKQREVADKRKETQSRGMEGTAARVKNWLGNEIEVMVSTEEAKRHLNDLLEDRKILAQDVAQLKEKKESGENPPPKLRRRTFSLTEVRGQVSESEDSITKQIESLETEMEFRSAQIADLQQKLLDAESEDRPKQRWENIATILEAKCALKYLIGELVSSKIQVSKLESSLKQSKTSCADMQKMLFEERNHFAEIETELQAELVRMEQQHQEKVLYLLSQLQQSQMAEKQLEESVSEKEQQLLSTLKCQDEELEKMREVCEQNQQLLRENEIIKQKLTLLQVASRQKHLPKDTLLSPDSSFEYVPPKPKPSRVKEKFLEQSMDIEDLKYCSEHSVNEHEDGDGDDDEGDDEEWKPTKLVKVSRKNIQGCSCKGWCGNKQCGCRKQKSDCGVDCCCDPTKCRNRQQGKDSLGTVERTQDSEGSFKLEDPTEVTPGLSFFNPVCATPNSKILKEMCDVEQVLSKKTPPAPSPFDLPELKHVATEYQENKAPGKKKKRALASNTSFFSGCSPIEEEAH
inactive: alvocidib 0.006 | Tubastatin A -0.145 | [1] 0.022 | defactinib 0.006 | [2] 0.005 | encorafenib -0.014 | [3] 0.154 | alisertib -0.041 | [4] -0.035 | gefitinib -0.018 | lapatinib 0.007 | pictilisib -0.002 | crizotinib -0.043 | [5] 0.012 | duvelisib -0.029 | gandotinib -0.061 | tozasertib 0.021 | doramapimod 0 | bafetinib -0.066 | [6] -0.006

MAP11 (UniProt Q8WVR3)
inactive: alvocidib -0.117 | Tubastatin A -0.091 | [1] 0.021 | defactinib 0.076 | [2] 0.004 | encorafenib -0.058 | [3] -0.084 | alisertib -0.001 | [4] -0.025 | gefitinib -0.046 | lapatinib -0.047 | pictilisib -0.028 | crizotinib -0.011 | [5] -0.102 | duvelisib -0.04 | gandotinib -0.06 | tozasertib -0.024 | doramapimod -0.024 | bafetinib -0.021 | [6] 0.001

MCCC1 (UniProt Q96RQ3)
inactive: alvocidib 0.063 | Tubastatin A -0.036 | [1] 0.003 | defactinib -0.002 | [2] -0.025 | encorafenib 0.012 | [3] -0.057 | alisertib 0 | [4] 0.001 | gefitinib 0.017 | lapatinib -0.022 | pictilisib -0.038 | crizotinib -0.004 | [5] 0.106 | duvelisib 0.017 | gandotinib -0.14 | tozasertib -0.019 | doramapimod 0.003 | bafetinib -0.048 | [6] -0.093

MLXIP (UniProt Q9HAP2)
inactive: alvocidib -0.035 | Tubastatin A -0.016 | [1] -0.049 | defactinib -0.029 | [2] -0.017 | encorafenib 0.027 | [3] -0.016 | alisertib 0.002 | [4] -0.051 | gefitinib -0.047 | lapatinib -0.009 | pictilisib -0.049 | crizotinib -0.023 | [5] -0.052 | duvelisib -0.078 | gandotinib -0.032 | tozasertib 0.019 | doramapimod 0.009 | bafetinib -0.01 | [6] 0.043

LIG4 (UniProt P49917)
inactive: alvocidib 0.02 | Tubastatin A -0.025 | [1] -0.04 | defactinib 0.063 | [2] 0.005 | encorafenib 0.048 | alisertib -0.049 | [4] -0.096 | gefitinib -0.069 | lapatinib 0.028 | pictilisib -0.245 | crizotinib -0.035 | [5] -0.064 | duvelisib 0.022 | gandotinib -0.07 | tozasertib -0.034 | doramapimod -0.037 | bafetinib -0.167 | [6] 0.073
active: [3] 0.415

LARS (UniProt Q9P2J5)
inactive: alvocidib 0.051 | Tubastatin A -0.153 | [1] 0.006 | defactinib 0.023 | [2] -0.054 | encorafenib 0.001 | [3] 0.097 | alisertib 0.01 | [4] -0.013 | gefitinib -0.007 | lapatinib -0.004 | pictilisib -0.015 | crizotinib -0.043 | [5] 0.047 | duvelisib -0.013 | gandotinib -0.081 | tozasertib 0.012 | doramapimod -0.009 | bafetinib -0.048 | [6] -0.005

LAMP1 (UniProt P11279)
inactive: alvocidib -0.242 | Tubastatin A 0.051 | [1] -0.013 | defactinib -0.03 | [2] 0.059 | encorafenib 0.015 | [3] -0.047 | alisertib 0.017 | [4] 0.028 | gefitinib 0.053 | lapatinib -0.033 | pictilisib -0.014 | crizotinib -0.014 | duvelisib 0.005 | tozasertib -0.05 | doramapimod -0.044 | bafetinib -0.065 | [6] 0.172
active: [5] -0.496 | gandotinib 0.241
